Abeta rescue – qHTS for compounds that reverse cellular toxicity of Amyloid beta (A-beta) peptide in yeast: Primary Screen; AID 1347071, 2019; yeast expressing A-beta42, growth rescue, OD600, 48 h; response scale: 0% DMSO, 100% iron-clioquinol control; Potency, µM (top dose mostly 46.1 µM), hits mostly activators; actives 0.063% (n = 410,000); further: nearly all actives have a fitted effect of over 55% in size
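Yeast A-beta toxicity model in growth medium with pinned compounds, 48 h at 30 C; growth read as absorbance at 600 nm. Normalized to FeCl3/clioquinol equimolar mix (positive) and DMSO (negative).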
PTAP TSG101 blk – qHTS Assay for Iinhibitors of HIV-1 Budding by Blocking the Interaction of PTAP/TSG101; Potency, µM (titrated, usually from 115 µM), for the others: at the highest dose activity change, negative = inhibition, usual class: inhibitors; 340,000 tested, under 10 active; Fluorescence polarization, FITC-PTAP peptide / Tsg101 binding; Tumor susceptibility gene 101 protein (Homo sapiens), Q99816; active means well fitted inhibition curve with a large enough effect in the main read-out, with a control signal flat, not every such curve was filed as active; inconclusive means small, poorly fitted or top-dose-only effect, or effect the other way, or a change in a side signal; inactive means no such curve, though single readings can be large or run the other way; further: % of control where 0% means no effect
Target sequence (Q99816 whole entry, looked up): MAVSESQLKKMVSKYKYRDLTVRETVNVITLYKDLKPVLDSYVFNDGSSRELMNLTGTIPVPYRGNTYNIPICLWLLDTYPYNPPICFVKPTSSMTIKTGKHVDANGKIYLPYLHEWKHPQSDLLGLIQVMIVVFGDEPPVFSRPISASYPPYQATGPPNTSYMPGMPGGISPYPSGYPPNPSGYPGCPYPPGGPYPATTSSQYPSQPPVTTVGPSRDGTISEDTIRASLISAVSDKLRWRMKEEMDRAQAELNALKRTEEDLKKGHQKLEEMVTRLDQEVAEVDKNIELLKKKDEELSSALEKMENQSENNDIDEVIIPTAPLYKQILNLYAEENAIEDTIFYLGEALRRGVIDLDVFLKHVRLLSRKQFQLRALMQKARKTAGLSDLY
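Compounds were pin-transferred onto Tsg101 binding domain (10 uM final) in HEPES pH 7.5 buffer, then FITC-PTAP peptide was added at 50 nM final. After 20 min at RT, polarization reported peptide displacement across a qHTS concentration series.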
FUS suppressor – qHTS for Suppressors of FUS Proteinopathy: Primary screen using FUS-linked yeast assay | Potency, µM (titrated, usually from 76.6 µM), usual class: activators | actives 0.24% (n = 390,000) | S. cerevisiae FUS-expressing, growth rescue, OD600, 24 h;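 further: plate controls were DMSO vehicle for no effect and reference control for full effect; nearly all actives have a fitted effect of over 55% in size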
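Yeast expressing FUS under galactose induction, OD 0.005 in 2% galactose medium; compounds in a dilution series, 24 h at 30C. Growth rescue by absorbance at 600 nm; CP55940 positive control, DMSO negative.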
aSyn yeast inh – qHTS of alpha-syn Inhibitors; actives 0.14% (n = 370,000); Yeast expressing alpha-synuclein, growth rescue, BacTiter-Glo, 24 h; Potency, µM (top dose mostly 46.1 µM), for inactives: at the highest dose growth rescue (activation), hits mostly activators; AID 652106, 2013; further: % of control where 0% means no effect; nearly all actives have a fitted effect of over 65% in size
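Galactose-induced alpha-syn yeast (OD600=0.02, raffinose-pregrown) + pinned cpd, 24 hr, 30 deg C; growth by BacTiter-Glo luminescence. Growth restoration scores as activation.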
TDP-43 yeast inh – qHTS of TDP-43 Inhibitors. TDP-43 expressing yeast growth rescue, BacTiter-Glo, 24 h. Potency, µM (top dose mostly 46.1 µM), inactives show at the highest dose growth rescue (activation), usual class: activators. actives 1.8% (n = 410,000); further: % of control where 0% means no effect; nearly all actives have a fitted effect of over 50% in size
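Cell-based yeast growth screen: TDP-43 expression induced in galactose, inoculum OD600=0.02 after raffinose pregrowth to mid-log. Read-out BacTiter-Glo luminescence at 24 hr, 30 deg C; inhibition of toxicity seen as signal increase.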
Starred values were filed as active, the others as inactive; i = inactive; ? = inconclusive; . = not tested or not shown; ! = not confirmed by another sample. Sampled rows, rich in hits. Any-hit rate of the full collection: about 2.1%. Unless noted, the call rests on the fitted dose curve; in most records, active means well fitted curve in the direction sought with a large enough effect; inconclusive means small, poorly fitted or top-dose-only effect, or another doubt; inactive means no such curve, though single readings can be large; an effect the other way counts as inactive or inconclusive. Potency means the concentration at half of the fitted maximal effect.

SMILES | Abeta rescue | PTAP TSG101 blk | FUS suppressor | aSyn yeast inh | TDP-43 yeast inh
COc1ccc(C2=CC(=O)C[C@H](c3ccc(F)cc3)C2)c(F)c1F | i | 2.4% | ? | 20.6% | 15.8µM*
CCN1CCN(c2c(/C=C3\SC(=S)N(Cc4ccco4)C3=O)c(C)c(C#N)c(=O)n2C)CC1 | i | ? | 22.4µM* | 0.4% | -11.0%
CC(=O)Nc1cccc(C(=O)OCc2ccccc2)c1 | i | -6.0% | i | -7.2% | 12.6µM*
Cc1ccc(Nc2c3c(nc4nncn24)CCC3)cc1C | i | . | i | . | ?
Cc1ccc(S(=O)(=O)NCCc2ccccc2)cc1 | i | -4.2% | i | 13.3% | ?
CCOC(=O)Cn1cc(C(=O)c2ccco2)c2ccccc21 | i | -1.6% | i | -3.2% | 17.8µM*
CCOC(=O)CNC(=O)CSc1nc(-c2ccc(OC)cc2)ns1 | i | 0.4% | i | 16.6% | 25.1µM*
O=C(OCc1cc(=O)n2ccsc2n1)c1ccc(OC(F)F)cc1 | i | -3.8% | i | 7.0% | 7.08µM*
Cc1cccc(S(=O)(=O)NC(=O)C2(C)CCN2C(=O)c2cccc(F)c2)c1 (centres undefined) | i | . | i | -6.0% | 10.5%
COc1ccc(NC(=O)c2ccc(-c3nc(CSc4ccc(C)cc4)c(C)o3)cc2)cc1Cl | i | . | i | . | -0.1%
COc1ccccc1NC(=O)Cn1nnc(-c2ccccc2NC(=O)c2cc3ccccc3oc2=O)n1 | i | -8.1% | 25.1µM* | -4.3% | -9.0%
CCc1ccc2oc(-c3cc(NC(=O)c4cccs4)ccc3Cl)nc2c1 | i | . | i | -7.6% | 17.8µM*
COc1cc([N+](=O)[O-])ccc1NC(=O)NCCCN1CCCC1=O | i | -4.1% | i | -6.3% | -25.0%
Cc1nnc(NC(=O)C(=O)c2cc(C)n(-c3ccc(C)c(C)c3)c2C)s1 | i | . | i | . | -1.7%
CCn1c(=O)cc(N2CCN(c3cccc(C(F)(F)F)c3)CC2)[nH]c1=O | . | . | i | . | .
CCCc1cc(=O)oc2c(C)c3c(cc12)CN(CCc1ccc(Cl)cc1)CO3 | i | . | i | . | 0.7%
CC(=O)n1c(-c2ccccc2)c(-c2ccccc2)n(C)c1=O | i | 2.2% | i | -7.0% | 12.6µM*
O=C(Nc1ccc2c(c1)OCCO2)C1CC1c1ccccc1 (centres undefined) | ? | -1.8% | . | -20.3% | 25.1µM*
O=C(O)CC1(CC(=O)Nc2ccc3ccccc3c2)CCCCC1 | i | -4.9% | i | 1.2% | -8.4%
Brc1c(-c2ccccc2)nc2n1Cc1ccccc1-2 | i | -1.6% | i | ? | 12.6µM*
COc1ccc(C(=O)COC(=O)c2cc(S(=O)(=O)N3CCCCC3)ccc2N2CCOCC2)c(OC)c1 | i | 1.5% | 15.8µM* | 2.8% | ?
Cc1ccc(NC(=O)C2CCN(c3ncccn3)CC2)cc1C | . | . | i | . | .
CCN(CC)C(=O)c1cccc(-c2csc(C(O)c3ccc(F)c(OC)c3)n2)c1 (centres undefined) | i | . | i | -1.5% | 21.2%
COc1ccc(C(=O)N/N=C(\c2ccccc2)c2ccccn2)cc1 | i | 1.5% | . | -25.4% | 22.4µM*
Cc1ccc(C(=O)NCc2ccco2)cc1[N+](=O)[O-] | i | -7.2% | i | -0.3% | 7.8%
SMILES | Abeta rescue | PTAP TSG101 blk | FUS suppressor | aSyn yeast inh | TDP-43 yeast inh
COc1ccccc1NC(=O)Nc1nn(C)c2cccc(N(C)C)c12 | i | 0.6% | ? | -41.7% | 20µM*
Clc1ccccc1-c1nc2ccccc2c2nncn12 | i | -5.3% | i | -3.5% | 39.8µM*
CCCC[C@@H]1Cc2[nH][nH]c(=O)c2[C@H](c2ccc(C(C)C)cc2)O1 | i | . | ? | -19.6% | 20µM*
CCOC(=O)CSC1=NC(=O)/C(=C/c2ccc(Br)cc2)S1 | i | 1.8% | i | -31.3% | 11.2µM*
CCCCCCN1C[C@H](O)[C@@H](n2cc(C3CC3)nn2)C[C@@H]1c1ccc(OC)cc1 | i | . | i | 7.7% | 25.2%
CCOC(=O)c1ccc(CN(Cc2ccc(F)cc2)S(=O)(=O)c2cc(C(=O)Nc3cccc(C(F)(F)F)c3)ccc2F)cc1 | i | . | i | . | 20.9%
COc1ccc(NC(=O)c2cc(C3CCCCN3C(=O)c3cccs3)on2)c(C)c1 (centres undefined) | i | . | i | -0.1% | 18.2%
Cc1ccc(-c2noc(COc3ccc(Br)c(C)c3)n2)cc1 | i | . | i | -9.3% | 2.4%
CN=c1scc(-c2ccc(OC)cc2)n1/N=C(\C)c1cccnc1 | i | 2.1% | i | -11.1% | 14.1µM*
CC1(C(=O)NCc2ccc(Cl)cc2)CCN1C(=O)Cc1ccc(Cl)cc1Cl (centres undefined) | i | . | i | ? | 31.6µM*
C[C@]12CC[C@@H]3c4ccc(O)cc4CC[C@H]3[C@@H]1CC[C@@H]2O | i | 11.2% | i | 8.7% | ?
COc1cccc(C(=O)/C=C/c2ccc(OCC#N)c(OC)c2)c1 | i | -0.3% | i | ? | 20µM*
CCOC(=O)C(=CNNc1cccc(Cl)c1)C(=O)OCC | i | -1.6% | i | 27.4% | 11.2µM*
COc1cc(F)c(C2=CC(=O)C[C@H](c3ccc4c(c3)OCO4)C2)cc1F | i | 0.0% | i | -1.9% | 12.6µM*
CCOc1ccc(C(=O)NCCS(=O)(=O)N2CCN(c3cccc(Cl)c3)CC2)cc1 | i | . | i | . | -8.4%
O=C1c2ccccc2/C(=C\c2ccc3[nH]ccc3c2)N1c1ccccc1 | i | -0.6% | i | -22.0% | ?
Cc1ccc(Cn2c(C(CO)Nc3nc(-c4ccc(Cl)c([N+](=O)[O-])c4)cs3)nc3ccccc32)cc1 (centres undefined) | i | -2.3% | ? | ? | 25.1µM*
CC1CCCCC1N(C(=O)c1cc(C2CC2)on1)C1CCCCC1 (centres undefined) | . | . | i | . | .
COc1cccc(C(=O)OCC(=O)c2ccc(Br)s2)c1OC | i | -0.1% | i | -4.7% | 1.78µM*
COc1cc(C(=O)NCCc2csc(-c3ccc(Cl)cc3)n2)cc(OC)c1OC | i | . | i | . | 22.4µM*
COc1ccc(CNc2cccc(F)c2)cc1Br | i | -0.1% | . | -8.7% | 12.6µM*
O=C(CN1CCSc2ccccc21)NCc1ccccc1F | i | . | i | 9.9% | 12.6µM*
COc1cc(N(C)C)c(OC)cc1/C=C1\C=Cc2ccccc21 | . | . | . | -8.3% | .
CCOC(=O)CC[C@H]1CC[C@]2(CCCN(C(=O)c3ccco3)C2)O1 | . | . | i | . | .
Cc1cc(Cl)c2oc(C(=O)N3CCN(C(=O)c4ccco4)CC3)c(C)c2c1 | i | -0.2% | ? | 6.7% | 22.4µM*
COC(=O)c1scc(-c2ccc(C)cc2)c1S(=O)(=O)Nc1ccc(OC(F)(F)F)cc1 | i | . | i | . | -0.1%
COc1ccc(-c2sc3ccc(N4CCOCC4)cc3c2C#CC2(O)CCCCC2)cc1 | i | . | i | 1.4% | 10.5%

High-throughput results deposited in PubChem by National Center for Advancing Translational Sciences (NCATS).
